Where “and” joins values, the source holds several entries; their conditions need not be identical. Equal values may be shown once. The whole screen tested about 5,500 compounds, of which about 2,000 (36%) were called active. Another 18% or so got no clear call; they are omitted. Rule as the data show it: active = normalized growth mostly below about 0.91 (no sharp cut-off); inconclusive = no clear call, values can overlap the other calls; inactive = mostly above about 0.92. Some of the results follow.
Test: chemical genetic growth profiling, strain panel (AID 1159580);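 also: tested at 20 µM; growth read once vehicle control cultures reached saturation at 30 °C; 1 = growth at the plate median or of vehicle wells; lower values mean less growth of the strain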
Conditions: S. cerevisiae deletion strains, growth OD

Measured: normalized growth

O=C(O)c1cccnc1
inactive: locus YAL013W, strain DEP1, stronger effect = lower value 0.987 | locus YAL021C, strain ccr4, stronger effect = lower value 1 | locus YAL026C, strain drs2, stronger effect = lower value 0.993 | locus YAL030W, strain snc1, stronger effect = lower value 0.994 | locus YBL061C, strain skt5, stronger effect = lower value 1.02 | locus YBR009C, strain hhf1, stronger effect = lower value 1.01 | locus YBR021W, strain FUR4, stronger effect = lower value 1.02 | locus YBR023C, strain chs3, stronger effect = lower value 1.01 | locus YBR171W, strain sec66, stronger effect = lower value 0.997 | locus YBR229C, strain ROT2, stronger effect = lower value 0.96 | locus YBR231C, strain swc5, stronger effect = lower value 0.996 | locus YBR279W, strain paf1, stronger effect = lower value 1 | locus YCL011C, strain gbp2, stronger effect = lower value 0.984 | locus YCL016C, strain dcc1, stronger effect = lower value 1.03 | locus YCL029C, strain bik1, stronger effect = lower value 1.01 | locus YCL061C, strain MRC1, stronger effect = lower value 1 | locus YCL069W, strain vba3, stronger effect = lower value 0.976 | locus YCR088W, strain abp1, stronger effect = lower value 0.992 | locus YDL005C, strain med2, stronger effect = lower value 0.98 | locus YDL035C, strain GPR1, stronger effect = lower value 0.968 | locus YDL040C, strain nat1, stronger effect = lower value 0.987 | locus YDL074C, strain BRE1, stronger effect = lower value 1.02 | locus YDL101C, strain DUN1, stronger effect = lower value 1.01 | locus YDL134C, strain PPH21, stronger effect = lower value 0.984 | locus YDL185W, strain tfp1, stronger effect = lower value 1.01 | locus YDL192W, strain arf1, stronger effect = lower value 1 | locus YDR001C, strain nth1, stronger effect = lower value 0.992 | locus YDR069C, strain doa4, stronger effect = lower value 1.01 | locus YDR101C, strain arx1, stronger effect = lower value 1.02 | locus YDR137W, strain rgp1, stronger effect = lower value 1.05 | locus YDR150W, strain NUM1, stronger effect = lower value 0.983 | locus YDR159W, strain sac3, stronger effect = lower value 0.977 | locus YDR162C, strain NBP2, stronger effect = lower value 0.985 | locus YDR195W, strain ref2 1.01 | locus YDR297W, strain sur2, stronger effect = lower value 0.996 | locus YDR318W, strain mcm21, stronger effect = lower value 1.04 | locus YDR334W, strain swr1, stronger effect = lower value 0.971 | locus YDR335W, strain msn5, stronger effect = lower value 0.993 | locus YDR388W, stronger effect = lower value 1 | locus YDR392W, strain spt3, stronger effect = lower value 0.973 | locus YDR502C, strain sam2, stronger effect = lower value 1 | locus YEL003W, strain gim4, stronger effect = lower value 0.985 | locus YEL037C, strain rad23, stronger effect = lower value 0.977 | locus YEL061C, strain CIN8 (second series), stronger effect = lower value 0.98 | locus YEL061C, strain CIN8, stronger effect = lower value 0.989 | locus YER015W, strain faa2, stronger effect = lower value 0.998 | locus YER016W, strain bim1, stronger effect = lower value 0.992 | locus YER110C, stronger effect = lower value 0.985 | locus YER111C, strain swi4, stronger effect = lower value 0.999 | locus YER155C, strain BEM2 (second series), stronger effect = lower value 0.995 | locus YER155C, strain BEM2, stronger effect = lower value 1.02 | locus YER167W, strain BCK2, stronger effect = lower value 0.982 | locus YFR010W, strain ubp6, stronger effect = lower value 0.995 | locus YGL078C, strain dbp3, stronger effect = lower value 1 | locus YGL086W, strain mad1, stronger effect = lower value 1.02 | locus YGL167C, strain pmr1, stronger effect = lower value 1.01 | locus YGL173C, strain kem1, stronger effect = lower value 1.01 | locus YGL227W, strain vid30, stronger effect = lower value 0.987 | locus YGL240W, strain doc1, stronger effect = lower value 1.01 | locus YGL248W, strain PDE1, stronger effect = lower value 0.983 | locus YGL253W, strain hxk2, stronger effect = lower value 0.987 | locus YGR078C, strain PAC10, stronger effect = lower value 1.04 | locus YGR135W, strain pre9, stronger effect = lower value 1.05 | locus YGR229C, strain SMI1, stronger effect = lower value 1.03 | locus YGR252W, strain gcn5, stronger effect = lower value 0.919 | locus YHR013C, strain ard1, stronger effect = lower value 1.04 | locus YHR027C, strain rpn1, stronger effect = lower value 1.01 | locus YHR030C, strain SLT2, stronger effect = lower value 0.997 and 1 | locus YHR079C, strain IRE1 (second series), stronger effect = lower value 1.01 | locus YHR079C, strain IRE1, stronger effect = lower value 1.03 | locus YHR094C, strain hxt1, stronger effect = lower value 0.999 | locus YHR129C, strain ARP1, stronger effect = lower value 1.01 | locus YHR142W, strain chs7, stronger effect = lower value 1.01 | locus YHR200W, strain rpn10, stronger effect = lower value 1.02 | locus YIL066C, strain RNR3, stronger effect = lower value 0.982 | locus YIL073C, strain SPO22, stronger effect = lower value 1.01 | locus YIL125W, strain kgd1, stronger effect = lower value 0.984 | locus YIR030C, strain dcg1, stronger effect = lower value 0.996 | locus YJL092W, strain hpr5, stronger effect = lower value 0.978 | locus YJL095W, strain BCK1 (second series), stronger effect = lower value 1 | locus YJL095W, strain BCK1, stronger effect = lower value 1.05 and 0.999 | locus YJL115W, strain asf1, stronger effect = lower value 0.973 | locus YJL129C, strain trk1, stronger effect = lower value 0.949 | locus YJL134W, strain LCB3, stronger effect = lower value 0.991 | locus YJL154C, strain vps35, stronger effect = lower value 0.977 | locus YJL164C, strain tpk1, stronger effect = lower value 1.02 | locus YJL166W, strain qcr8, stronger effect = lower value 0.988 | locus YJL168C, strain set2, stronger effect = lower value 1 | locus YJL187C, strain SWE1 (second series), stronger effect = lower value 0.996 | locus YJL187C, strain SWE1, stronger effect = lower value 0.99 | locus YJR043C, strain POL32, stronger effect = lower value 1.05 | locus YJR066W, strain TOR1, stronger effect = lower value 0.971

From PubChem BioAssay AID1159580 (chemical genetic matrix, 2015)
